# Results filed as inconclusive are left out. Where a call stands in place of a potency, no number is given. Activity calls are given as the source filed them. Calls follow the shape of the dose curve; as a rule, active = well fitted inhibition curve with a large enough effect; inconclusive = small, poorly fitted or top-dose-only effect; inactive = flat fitted curve, though single readings scatter.
# Test system: CP262
# Assay: qHTS profiling for inhibitors of Plasmodium falciparum proliferation (AID 504749); also: nearly all actives have a fitted effect of over 60% in size
# Conditions: P. falciparum in erythrocytes, SYBR Green DNA, 72 h; series mostly up to 28.7 µM
# In short: (§1)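 Each compound contacts P. falciparum-infected red blood cells for 72 h at 37 C; lysis buffer (Tris, EDTA, saponin, Triton X, SYBR Green I) is added and fluorescence measured next morning; values normalized to controls.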
# Potency is read from the fitted curve at half-maximal effect.
row,Compound,Potency
1,COc1cc(-c2ccc(-[n+]3nc(-c4ccccc4)nn3-c3ccc([N+](=O)[O-])cc3)c(OC)c2)ccc1-[n+]1nc(-c2ccccc2)nn1-c1ccc([N+](=O)[O-])cc1,inactive
2,CC(C)=O,inactive
3,CCCCC(CC)COC(=O)CC(C(=O)OCC(CC)CCCC)S(=O)(=O)O (centres undefined),inactive
4,O=C(Nc1ccc(Br)cc1)c1cc(Br)c(Br)s1,inactive
5,CC1=C(/C=C/C(C)=C/C=C/C(C)=C/CO)C(C)(C)CCC1,inactive
6,CCN(CC)CCOc1ccc(-c2nc3cc(Cl)ccc3s2)cc1,inactive
7,O=C1CSC2(CCN(CCCN3c4ccccc4Sc4ccc(Cl)cc43)CC2)N1,inactive
8,CN(C)CCCN1c2ccccc2C(C)(C)c2ccccc21,inactive
9,O=CCCCC=O,inactive
10,CCCCC(=O)O[C@]1(C(=O)CO)[C@H](C)C[C@H]2[C@@H]3CCC4=CC(=O)C=C[C@]4(C)[C@@]3(F)[C@@H](O)C[C@@]21C,inactive
11,CCOC(=O)C1=C(C)NC(C)=C(C(=O)OCC)C1c1ccccc1C=CC(=O)OC(C)(C)C,12 µM (active)
12,CC1=C(/C=C/C(C)=C/C=C/C(C)=C/C=C/C=C(C)/C=C/C=C(C)/C=C/C2=C(C)C(=O)CCC2(C)C)C(C)(C)CCC1=O,inactive
13,CC(=O)Oc1cc(C)c(OC(C)=O)c2ccccc12,13.5 µM (active)
14,CN1C(=O)CN2CCc3ccccc3C2c2cc(Cl)ccc21 (centres undefined),inactive
15,CC(C)N=c1cc2n(-c3ccc(Cl)cc3)c3ccccc3nc-2cc1Nc1ccc(Cl)cc1,inactive
16,C=C1C(=CC=C2CCC[C@@]3(C)[C@@H]2CC[C@H]3[C@H](C)CCCC(C)C)C[C@@H](O)C[C@@H]1O,inactive
17,C#C[C@]1(O)CC[C@H]2[C@@H]3CCC4=CCCC[C@@H]4[C@H]3C(=C)C[C@@]21CC,inactive
18,Cc1cn([C@H]2C[C@H](O)[C@@H](CO)O2)c(=O)[nH]c1=O,inactive

# Test system: CP265
# Assay: as above
# Conditions: P. falciparum in erythrocytes, SYBR Green DNA, 72 h; series mostly up to 28.7 µM
# In short: as §1
row,Compound,Potency
1,CCN(CC)CCOc1ccc(-c2nc3cc(Cl)ccc3s2)cc1,inactive
2,CCNC(=O)[C@@H]1CCCN1C(=O)[C@H](CCCN=C(N)N)NC(=O)[C@H](CC(C)C)NC(=O)[C@@H](Cc1c[nH]c2ccccc12)NC(=O)[C@H](Cc1ccc(O)cc1)NC(=O)[C@H](CO)NC(=O)[C@H](Cc1c[nH]c2ccccc12)NC(=O)[C@H](Cc1cnc[nH]1)NC(=O)[C@@H]1CCC(=O)N1,7.94 µM (active)
3,CCCCCC(CC)COC(=O)CC(C(=O)OCC(CC)CCCC)S(=O)(=O)O (centres undefined),inactive
4,O=CCCCC=O,inactive
5,CCCCC(=O)O[C@]1(C(=O)CO)[C@H](C)C[C@H]2[C@@H]3CCC4=CC(=O)C=C[C@]4(C)[C@@]3(F)[C@@H](O)C[C@@]21C,inactive
6,CCOC(=O)C1=C(C)NC(C)=C(C(=O)OCC)C1c1ccccc1C=CC(=O)OC(C)(C)C,10 µM (active)
7,CC1=C(/C=C/C(C)=C/C=C/C(C)=C/C=C/C=C(C)/C=C/C=C(C)/C=C/C2=C(C)C(=O)CCC2(C)C)C(C)(C)CCC1=O,inactive
8,CN1C(=O)CN2CCc3ccccc3C2c2cc(Cl)ccc21 (centres undefined),inactive
9,CC(C)N=c1cc2n(-c3ccc(Cl)cc3)c3ccccc3nc-2cc1Nc1ccc(Cl)cc1,inactive
10,CCOC(=O)C1=CC2(CC)CCCN3CCc4c(n1c1ccccc41)C32 (centres undefined),11.2 µM (active)
11,CC[C@@]1(O)C(=O)OCc2c1cc1n(c2=O)Cc2cc3c([N+](=O)[O-])cccc3nc2-1,7.94 µM (active)
12,O=C(O)c1cc(=O)c2c3nc4ccccc4oc-3cc(=O)c2[nH]1,inactive
13,C=C1C(=CC=C2CCC[C@@]3(C)[C@@H]2CC[C@H]3[C@H](C)CCCC(C)C)C[C@@H](O)C[C@@H]1O,11.2 µM (active)
14,COC(=O)[C@H]1[C@H]2CC3c4[nH]c5ccccc5c4CCN3C[C@@H]2CC[C@@H]1O (some centres undefined),inactive
15,Clc1cc(Cl)c(OCC#CI)cc1Cl,10 µM (active)
16,CN=C(NC#N)Nc1ccc(C2=NNC(=O)C[C@@H]2C)cc1,inactive
17,Cc1cn([C@H]2C[C@H](O)[C@@H](CO)O2)c(=O)[nH]c1=O,inactive
18,COC(=O)C1=C(C#N)NC(C)=C(C(=O)OC(C)C)C1c1cccc([N+](=O)[O-])c1 (centres undefined),10 µM (active)

# Test system: CP266
# Assay: as above
# Conditions: P. falciparum in erythrocytes, SYBR Green DNA, 72 h; series mostly up to 28.7 µM
# In short: as §1
row,Compound,Potency
1,CC(C)=O,inactive
2,CCCCC(CC)COC(=O)CC(C(=O)OCC(CC)CCCC)S(=O)(=O)O (centres undefined),inactive
3,CC1=C(/C=C/C(C)=C/C=C/C(C)=C/CO)C(C)(C)CCC1,inactive
4,CCN(CC)CCOc1ccc(-c2nc3cc(Cl)ccc3s2)cc1,inactive
5,CCNC(=O)[C@@H]1CCCN1C(=O)[C@H](CCCN=C(N)N)NC(=O)[C@H](CC(C)C)NC(=O)[C@@H](Cc1c[nH]c2ccccc12)NC(=O)[C@H](Cc1ccc(O)cc1)NC(=O)[C@H](CO)NC(=O)[C@H](Cc1c[nH]c2ccccc12)NC(=O)[C@H](Cc1cnc[nH]1)NC(=O)[C@@H]1CCC(=O)N1,13.5 µM (active)
6,O=CCCCC=O,inactive
7,CCCCC(=O)O[C@]1(C(=O)CO)[C@H](C)C[C@H]2[C@@H]3CCC4=CC(=O)C=C[C@]4(C)[C@@]3(F)[C@@H](O)C[C@@]21C,inactive
8,CC1=C(/C=C/C(C)=C/C=C/C(C)=C/C=C/C=C(C)/C=C/C=C(C)/C=C/C2=C(C)C(=O)CCC2(C)C)C(C)(C)CCC1=O,inactive
9,CN1C(=O)CN2CCc3ccccc3C2c2cc(Cl)ccc21 (centres undefined),inactive
10,O=C(O)c1cc(=O)c2c3nc4ccccc4oc-3cc(=O)c2[nH]1,inactive
11,C=C1C(=CC=C2CCC[C@@]3(C)[C@@H]2CC[C@H]3[C@H](C)CCCC(C)C)C[C@@H](O)C[C@@H]1O,inactive
12,C#C[C@]1(O)CC[C@H]2[C@@H]3CCC4=CCCC[C@@H]4[C@H]3C(=C)C[C@@]21CC,inactive
13,Cc1cn([C@H]2C[C@H](O)[C@@H](CO)O2)c(=O)[nH]c1=O,inactive

# — PubChem BioAssay (NCATS)
